About 7,900 targets were measured; listed, in parts, are those with a hit and a random draw of the rest. About 0.6% of all pairs of compound and target were hits. A number with no mark means an inactive call.
What was measured:
Test in all cases: log2 fold change, soluble protein after heating vs DMSO (PISA); higher = thermal stabilisation; K562 cells, 10 uM, 30 min; active = over 0.2 and 3.5 SD of the protein, either way, in both replicates (recomputed)
[1] = biological target: AAGAB (UniProt Q6PD74)
Procedure, shortened: (§1)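 K562 cells at 2×10^6 cells/mL were treated for 30 min with 10 μM compound, and aliquots were heated for 3 min over 48°C-58°C before pooling. Extraction used PBS with 0.5% NP-40 at 4°C, and soluble protein was the supernatant after 21,000xg for 90 min, measured by TMTpro 16plex LC-MS/MS with channel sums equalised. Thermal stability values, relative to control samples and from duplicates, are log2 fold changes.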

[2] = biological target: AAK1 (UniProt A0A096LP25)
Procedure, shortened: as §1

[3] = biological target: AAK1 (UniProt Q2M2I8)
Procedure, shortened: as §1

Sequence of AAGAB (Q6PD74 whole entry, looked up): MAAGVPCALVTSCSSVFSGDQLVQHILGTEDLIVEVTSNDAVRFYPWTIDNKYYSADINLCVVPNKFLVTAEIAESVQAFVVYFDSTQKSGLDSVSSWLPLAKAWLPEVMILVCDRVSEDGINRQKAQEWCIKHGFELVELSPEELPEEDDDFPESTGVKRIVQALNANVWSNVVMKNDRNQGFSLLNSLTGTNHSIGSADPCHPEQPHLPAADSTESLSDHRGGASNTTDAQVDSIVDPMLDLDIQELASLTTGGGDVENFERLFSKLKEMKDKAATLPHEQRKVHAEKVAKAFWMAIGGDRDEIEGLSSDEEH
Sequence of AAK1 (UniProt Q2M2I8) (Q2M2I8 whole entry, looked up): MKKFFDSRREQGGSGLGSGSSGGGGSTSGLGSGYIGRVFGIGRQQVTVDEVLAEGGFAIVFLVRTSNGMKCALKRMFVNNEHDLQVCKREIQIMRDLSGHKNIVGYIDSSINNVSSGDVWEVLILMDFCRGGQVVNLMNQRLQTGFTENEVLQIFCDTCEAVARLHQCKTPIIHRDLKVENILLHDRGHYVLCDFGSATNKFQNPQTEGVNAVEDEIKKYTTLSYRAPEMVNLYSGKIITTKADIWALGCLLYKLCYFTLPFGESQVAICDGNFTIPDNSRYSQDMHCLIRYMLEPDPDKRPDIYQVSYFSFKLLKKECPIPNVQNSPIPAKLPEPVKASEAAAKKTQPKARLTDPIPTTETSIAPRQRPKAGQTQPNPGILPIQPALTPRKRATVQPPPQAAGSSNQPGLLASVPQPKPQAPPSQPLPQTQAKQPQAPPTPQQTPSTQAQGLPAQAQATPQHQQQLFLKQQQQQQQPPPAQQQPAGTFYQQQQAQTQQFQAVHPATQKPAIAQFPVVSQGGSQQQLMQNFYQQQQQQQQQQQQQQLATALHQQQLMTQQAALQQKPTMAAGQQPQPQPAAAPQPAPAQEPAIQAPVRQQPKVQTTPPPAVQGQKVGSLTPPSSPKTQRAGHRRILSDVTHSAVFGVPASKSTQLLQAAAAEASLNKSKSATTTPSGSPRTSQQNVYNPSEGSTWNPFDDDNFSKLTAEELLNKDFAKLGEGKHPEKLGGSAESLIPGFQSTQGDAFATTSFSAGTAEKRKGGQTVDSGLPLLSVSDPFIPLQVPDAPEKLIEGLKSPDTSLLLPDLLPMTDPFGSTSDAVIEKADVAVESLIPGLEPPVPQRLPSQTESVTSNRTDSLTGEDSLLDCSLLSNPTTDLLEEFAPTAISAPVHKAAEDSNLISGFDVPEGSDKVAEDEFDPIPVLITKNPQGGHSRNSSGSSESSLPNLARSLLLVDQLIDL

| Structure (SMILES) | log2 fold change [1] | log2 fold change [2] | log2 fold change [3] |
| --- | --- | --- | --- |
| C[C@@H](Oc1cc(-c2cnn(C3CCNCC3)c2)cnc1N)c1c(Cl)ccc(F)c1Cl [crizotinib] | -0.134 | 0.124 | 0.169 |
| CN(C)CC(=O)Nc1ccc2[nH]c(=O)c3ccccc3c2c1 | 0.021 | 0.037 | 0.087 |
| CC(C)N(C[C@H]1O[C@@H](n2cnc3c(N)ncnc32)[C@H](O)[C@@H]1O)[C@H]1C[C@@H](CCc2nc3cc(C(C)(C)C)ccc3[nH]2)C1 [pinometostat] | 0.147 | -0.033 | -0.05 |
| COc1cc(C(=O)O)ccc1NC(=O)[C@@H]1N[C@@H](CC(C)(C)C)[C@](C#N)(c2ccc(Cl)cc2F)[C@H]1c1cccc(Cl)c1F [idasanutlin] | -0.053 | -0.077 | -0.129 |
| O=C1NC(=NCc2cccs2)S/C1=C\c1ccc2ncccc2c1 | -0.059 | 0.234 | 0.339 |
| O=C1NC(=O)/C(=C\c2ccc3nccnc3c2)S1 | 0.027 | 0.107 | 0.033 |
| Cc1cn(-c2cc(NC(=O)c3ccc(C)c(Nc4nccc(-c5cccnc5)n4)c3)cc(C(F)(F)F)c2)cn1 [nilotinib] | -0.077 | -0.084 | 0.027 |
| O=C1NC(=O)C(c2cnc3ccccn23)=C1c1cn2c3c(cc(F)cc13)CN(C(=O)N1CCCCC1)CC2 | -0.109 | -0.159 | 0.238 |
| Cn1cc(-c2ccc3nnc(C(F)(F)c4ccc5ncccc5c4)n3n2)cn1 | -0.121 | -0.079 | -0.086 |
| Cc1nc(Nc2ncc(C(=O)Nc3c(C)cccc3Cl)s2)cc(N2CCN(CCO)CC2)n1 [dasatinib] | -0.161 | -0.18 | -0.203 |
| CCn1c(C(=O)N(C2CC2)C2CC2)cc2c3c(ncn3C)c(Nc3cc(C)n(C)n3)nc21 | 0.073 | -0.041 | 0.019 |
| Cc1ccc(C(=O)N(CCCN)[C@@H](c2nc3cc(Cl)ccc3c(=O)n2Cc2ccccc2)C(C)C)cc1 [ispinesib] | -0.017 | 0.011 | 0.091 |
| CCCS(=O)(=O)Nc1ccc(F)c(C(=O)c2c[nH]c3ncc(Cl)cc23)c1F | 0.144 | – | -0.028 |
| CC[C@@H]1C(=O)N(C)c2cnc(Nc3ccc(C(=O)N[C@H]4CC[C@H](N5CCN(CC6CC6)CC5)CC4)cc3OC)nc2N1C(C)C [volasertib] | -0.551 (active) | – | 0.121 |
| CN1CCN(c2nc(C3=C(c4c[nH]c5ccccc45)C(=O)NC3=O)c3ccccc3n2)CC1 [sotrastaurin] | 0.007 | -0.005 | -0.196 |
| CC[C@H](C)n1cc(C)c2c(C(=O)NCc3c(C)cc(C)[nH]c3=O)cc(-c3ccc(N4CCNCC4)nc3)cc21 | 0.058 | -0.005 | -0.013 |
| COC(=O)N[C@@H](C)CNc1nccc(-c2cn(C(C)C)nc2-c2cc(Cl)cc(NS(C)(=O)=O)c2F)n1 [encorafenib] | 0.045 | 0.033 | -0.047 |
| COc1cc(Nc2ncc3c(n2)-c2ccc(Cl)cc2C(c2c(F)cccc2OC)=NC3)ccc1C(=O)O [alisertib] | 0.062 | 0.002 | 0.576 |
| NC(=O)c1cnc(N[C@@H]2CCCC[C@@H]2N)nc1Nc1cccc(-n2nccn2)c1 | -0.028 | 0.048 | 0.055 |
| COC(=O)[C@H](CCSC)NC(=O)c1ccc(NC[C@@H](N)CS)cc1-c1ccccc1 | -0.029 | 0.023 | -0.044 |
| Cc1ccc(NC(=O)c2cccc(C(C)(C)C#N)c2)cc1Nc1ccc2ncn(C)c(=O)c2c1 | -0.153 | -0.131 | 0.01 |
| C/C(=N\NC(=O)c1cccc(S(=O)(=O)N2CCOCC2)c1)c1cc(Cl)ccc1O | 0.088 | -0.092 | -0.055 |

| Structure (SMILES) | log2 fold change [1] | log2 fold change [2] | log2 fold change [3] |
| --- | --- | --- | --- |
| Oc1cc(-c2nc(-c3ccccc3)[nH]c2-c2ccncc2)ccc1Cl | 0.066 | 0.017 | 0.073 |
| CS(=O)(=O)CCNCc1ccc(-c2ccc3ncnc(Nc4ccc(OCc5cccc(F)c5)c(Cl)c4)c3c2)o1 [lapatinib] | -0.038 | – | 0.038 |
| O=C(Nc1nc2ccccc2n1CCN1CCOCC1)c1cccc([N+](=O)[O-])c1 [IRAK-1-4 Inhibitor I] | -0.016 | -0.063 | -0.085 |
| COc1ccc(Cn2ccc3ccc(C(=O)NO)cc32)cc1 | -0.017 | -0.089 | 0.048 |
| COc1cccc2cc(-c3nc([C@H]4CC[C@H](C(=O)O)CC4)n4ncnc(N)c34)[nH]c12 | -0.045 | 0.129 | 0.022 |
| Cn1cncc1[C@@](N)(c1ccc(Cl)cc1)c1ccc2c(c1)c(-c1cccc(Cl)c1)cc(=O)n2C [tipifarnib] | -0.031 | – | -0.057 |
| CN1CCC(CNc2ccc3ncc(-c4cccc(OC(F)(F)F)c4)n3n2)CC1 | -0.228 | 0.332 | 0.27 |
| Cc1ncc(-c2ccnc(Nc3ccc(S(C)(=O)=O)cc3)n2)n1C(C)C | 0.008 | 0.028 | 0.219 |
| O=C1c2ccccc2-c2n[nH]c3cccc1c23 | 0.01 | 0.254 | 0.319 |
| CC(C)C[C@@H](C=O)NC(=O)[C@H](CC(C)C)NC(=O)[C@H](CC(C)C)NC(=O)OCc1ccccc1 | 0 | 0.065 | -0.061 |
| Cc1ccc(NC(=O)c2cccc(N(C)C)c2)cc1NC(=O)c1ccc(O)cc1 | -0.063 | -0.011 | 0 |
| C#Cc1cccc(Nc2ncnc3cc(OCCOC)c(OCCOC)cc23)c1 [erlotinib] | 0.251 | 0.043 | -0.028 |
| COc1cc2nc(-c3cc(F)ccc3O)nc(N[C@@H]3CNC[C@H]3C(C)(C)O)c2cc1OC | -0.064 | – | 0.024 |
| NC(=O)Nc1cc(-c2cccc(F)c2)sc1C(=O)N[C@H]1CCCNC1 | -0.071 | 0.318 | 0.28 |
| Cc1ccc(Sc2cncc3sc(C(N)=O)cc23)cc1 | -0.012 | – | 0.032 |
| Cc1cccc(CC(=O)N2CCc3c2ccc(-c2cn(C)c4ncnc(N)c24)c3F)n1 | 0.016 | -0.017 | -0.048 |
| CN(CCOc1ccc(C[C@@H]2SC(=O)NC2=O)cc1)c1ccccn1 (racemic) [rosiglitazone] | 0.029 | 0.107 | 0.04 |
| Cc1cc(SCc2sc(-c3ccc(C(F)(F)F)cc3)nc2C)ccc1OCC(=O)O | 0.051 | -0.048 | 0.096 |
| Cc1cc(Nc2cc(N3CCN(C)CC3)nc(Sc3ccc(NC(=O)C4CC4)cc3)n2)n[nH]1 [tozasertib] | 0.029 | 0.152 | 0.211 |
| CNc1nc(-c2ccc3c(N)n[nH]c3c2)cc(N2C[C@@H](C(=O)NC3CCCCC3)CC[C@H]2C)n1 | -0.084 | 0.244 | 0.252 |
| Cc1ccc(NC(=O)c2ccc(CN3CC[C@H](N(C)C)C3)c(C(F)(F)F)c2)cc1Nc1nccc(-c2cncnc2)n1 [bafetinib] | -0.046 | -0.058 | -0.016 |

Source: the supplement of paper PMC10849652
